VACV Venus inh = vaccinia inhibition (Venus reporter). 330,000 compounds, 0.46% hits. Potency, µM (doses to about 36.5 µM), inactives show top-dose activity change, negative = inhibition, usual class: inhibitors. Vaccinia virus Venus reporter expression, fluorescence. AID 720580; calls by dose curve; tested in A549 cells; note: nearly all actives have a fitted effect of over 30% in size
AMA1 RON2 block = disrupts binding of P. falciparum AMA1 to RON2; AlphaScreen AMA1-biotinylated RON2 peptide binding; Potency, µM (top dose mostly 58.2 µM), for the others: at the highest dose activity change, negative = inhibition, usual class: inhibitors; 360,000 compounds, 0.2% hits; AID 720542;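 note: 0% = vehicle wells and -100% = peptide control; nearly all actives have a fitted effect of over 45% in size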
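AMA1 (3D7) with his tag at 25 nM final met compounds first, then biotinylated RON2 peptide at 25 nM; detection used donor plus acceptor beads, 10 µg/mL apiece, read by AlphaScreen after 30 min at room temperature.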
VACV mCherry inh = vaccinia inhibition (mCherry reporter). Vaccinia virus mCherry reporter infection, fluorescence. Potency, µM (top dose mostly 36.5 µM), inactives show top-dose activity change, negative = inhibition, actives largely listed as inhibitors. 310,000 compounds, 0.63% hits; calls by dose curve; tested in A549 cells; note: nearly all actives have a fitted effect of over 35% in size
Pf growth 96h = P. falciparum growth inhibition at 96 hours | P. falciparum luciferase reporter growth, 96 h | Potency, µM (titrated, usually from 28.7 µM), for inactives: at the highest dose activity change, negative = inhibition, usual class: inhibitors | 320,000 compounds, 6.9% hits | AID 504834
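Compounds incubated with erythrocytes infected by luciferase-expressing P. falciparum (2% hematocrit, 0.05% parasitemia final) for 96 hours, 37 C in 5% CO2. Growth inhibition scored as decreased luciferase luminescence.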
Pf growth 48h = P. falciparum growth inhibition at 48 hours (one generation); P. falciparum luciferase growth in erythrocytes, 48 h; Potency, µM (doses to about 28.7 µM), for the others: top-dose activity change, negative = inhibition, actives largely listed as inhibitors; 310,000 compounds, 5.9% hits
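Compounds are pin-transferred into medium, infected erythrocytes (2% hematocrit, 0.1% parasitemia final) are added, and plates sit one parasite generation at 37 C in 5% CO2. Detection reagent is then added and luminescence measured.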
The depositor's hits bear a star; i = inactive; ? = inconclusive; / = no result shown. Hits are enriched below; roughly 8.7% of the tested compounds scored in any of these assays. Unless noted, calls come from the whole dose curve; as a rule, active = well fitted curve in the direction sought with a large enough effect; inconclusive = small, poorly fitted or top-dose-only effect, or another doubt; inactive = no such curve, though single readings can be large; an effect the other way counts as inactive or inconclusive. Unless noted, % is set by controls: 0 for no effect and ±100 for the full control effect; potency is the fitted concentration of half-maximal effect.

SMILES | VACV Venus inh | AMA1 RON2 block | VACV mCherry inh | Pf growth 96h | Pf growth 48h
O=C(NCc1cccc(Cl)c1)C1CCCN(c2ncnc3onc(-c4ccc(F)cc4)c23)C1 (stereo unspecified) | -10.8% | / | -4.6% | / | /
CCCCNc1c2c3c(cccc3n(C)c1=O)C(=O)c1ccccc1-2 | 42.6% | 63.4% | -7.8% | ? | ?
COc1ccc(-c2[nH]ncc2C(=O)NCc2ccc(F)cc2)cc1 | -19.5% | / | -14.6% | / | /
Cc1ccc(-c2nnc(-c3ccc(Br)cc3)o2)o1 | / | -1.5% | / | 2.62µM* | 87.1%
CCOC(=O)[C@H]1[C@H]2COc3ccc(Cl)cc3[C@@H]2N2C(=O)c3cc(OC)ccc3NC(=O)[C@@]12C | ? | -20.7% | -18.5% | ? | ?
CCn1c(NC(=O)Nc2cccc(C)c2C)cc2sccc21 | -1.0% | -10.6% | ? | 13.1µM* | /
COc1ccc(NC(=O)c2c(Nc3ccccc3)sc(C(=O)c3ccc(F)cc3)c2N)cc1 | ? | -15.1% | ? | / | ?
COc1cccc([C@@H]2CC=C(C(=O)O)[C@H](c3ccccc3)N2S(=O)(=O)c2ccc(C)cc2)c1 | -8.6% | 10.9% | i | ? | ?
Cc1cc(CNC(=O)C2CCC(=O)N(CCc3cccc(F)c3)C2)on1 (stereo unspecified) | / | 9.7% | / | 13.1µM* | -2.0%
C=C(C)c1cccc(C(C)(C)NC(=O)Nc2nnc(C(C)C)s2)c1 | / | -0.1% | / | 11.7µM* | 27.1%
COc1ccc(-c2nn(-c3ccccc3)cc2C(=O)N(C)C)cc1 | / | -4.0% | / | ? | 33.7%
O=C(Cn1ncc2c([nH]c3ccccc32)c1=O)NCCCN1CCN(c2ccc(F)cc2)CC1 | -11.2% | / | -17.0% | / | /
CNC(=O)c1cnc2sc(N3CCC(C)CC3)nn2c1=O | 3.1% | / | 3.6% | / | /
COc1ccc(CCN2C(=O)N(c3ccc(F)cc3)C(=O)C2CC(=O)Nc2ccccc2)cc1 (stereo unspecified) | 1.3% | / | -7.9% | / | /
COc1ccc(CN(C(=O)c2oc3cc(C)c(C)cc3c2C)C2CCS(=O)(=O)C2)cc1OC (stereo unspecified) | -19.3% | -3.8% | i | 2.94µM* | ?
COc1ccc(SC[C@H](Cc2ccccc2)N2CC[C@@H](C(C)(C)C)CCC2=O)cc1 | -23.7% | -8.6% | -14.3% | ? | 11.7µM*
Cc1cc(C)nc(SCc2nnc(SCC(=O)Nc3ccc(C)c(C)c3)n2Cc2ccco2)n1 | -18.1% | -10.6% | ? | 13.1µM* | ?
CCCCOc1c(Br)cc(CNCCCN2CCOCC2)cc1OC | -11.9% | 3.9% | ? | 10.4µM* | 13.1µM*
Oc1ccc(N=Nc2ccc(Br)cc2)c(O)c1 | ? | -8.4% | -23.9% | 1.85µM* | ?
CC(Oc1ccc(Cl)cc1)C(=O)Nc1ccc(S(=O)(=O)N2CCOCC2)cc1 (stereo unspecified) | -2.3% | -7.4% | 1.1% | 8.4% | 13.1µM*
Cc1cc(S(=O)(=O)Nc2cc3c(cc2Cl)n(C)c(=O)c(=O)n3C)ccc1F | -2.7% | / | -7.7% | / | /
CCOc1ccc(NC(=O)Nc2cc(OCC(F)(F)F)cc(OCC(F)(F)F)c2)cc1 | -22.9% | -16.2% | i | 1.85µM* | 0.828µM*
COc1ccc(-c2cc(C(F)(F)F)nc(SCC(=O)N3CCCCC3)n2)cc1 | 2.3% | / | -7.0% | / | /
CCCCN(C)S(=O)(=O)c1ccc(NC2=NS(=O)(=O)c3ccccc32)cc1 | 0.7% | / | -0.5% | / | /
COC(=O)/C=C/c1ccc2c(c1)S(=O)(=O)N(C1CCCC1)[C@H]2CC(=O)OC | -11.9% | / | i | / | /
SMILES | VACV Venus inh | AMA1 RON2 block | VACV mCherry inh | Pf growth 96h | Pf growth 48h
O=C(NCc1ccc(F)cc1)c1cc2cccc3c2n1CCS3 | 12.8% | / | 10.6% | / | /
COc1cc2c(cc1OC)C1(CCCC1)CNC2c1cccc([N+](=O)[O-])c1 (stereo unspecified) | -13.7% | -20.2% | -22.7% | 3.29µM* | ?
CC(C)=CCC[C@@](C)(O)[C@H]1CC=C(C)CC1 | -2.4% | / | i | / | /
COc1cc(OC)cc(C(=O)Nc2cccc(NC(=O)c3cccs3)c2)c1 | -19.4% | -4.4% | i | / | /
CCc1nc2ccc(C(=O)NC3CCN(Cc4ccccc4)CC3)cn2c1N(C)Cc1ccc(N(C)C)cc1 | -13.6% | 22.4µM* | 15.5% | / | /
Cc1ccc(SC[C@H](Cc2ccccc2)N2CC[C@@H](NC(=O)OCc3ccccc3)CCC2=O)cc1 | -16.9% | / | -22.1% | 8.28µM* | ?
CC1CCN(C(=S)Nc2ccc(F)cc2)CC1 | -14.7% | 12.2% | -14.9% | 0.0% | 4.2%
CC1=CC(O)=NS(=O)(=O)O1 | -19.4% | / | -1.8% | / | /
Cc1cc(NS(=O)(=O)c2ccc(NC(=O)COc3ccccc3C(C)(C)C)cc2)no1 | -11.8% | -3.7% | -19.0% | 10.4µM* | -17.3%
CCC(=O)Nc1cccc(NC(=O)CSc2nnnn2Cc2ccccc2)c1 | -14.9% | -8.4% | i | 2.08µM* | 26.6%
COc1ccc(Cl)cc1CNCCCSc1ncccn1 | -9.1% | 1.8% | i | ? | ?
O=C(CNC(=O)c1ccco1)N/N=C/c1ccc(O)c([N+](=O)[O-])c1 | -15.6% | 12.6% | -2.1% | 49.6% | 2.8%
CCOc1ccccc1NC(=O)CSc1ccc(-c2sc(C)nc2C)nn1 | -27.7% | -7.6% | ? | 10.4µM* | ?
Cc1ccc2[nH]c(=O)c(CN(Cc3ccccc3)Cc3nnnn3Cc3ccco3)cc2c1 | -17.2% | / | 17.7% | / | /
CN(c1ccccc1)S(=O)(=O)c1ccc(NC(=O)c2cc(=O)c3ccccc3o2)cc1 | -2.4% | / | -8.2% | / | /
O=C(CCS(=O)(=O)c1ccc(Br)cc1)Nc1cc(F)ccc1F | ? | -4.0% | 11.2µM* | ? | 1.4%
CC(Oc1ccc(Cl)cc1)C(=O)Nc1cccc(S(=O)(=O)N2CCCC2)c1 (stereo unspecified) | -11.3% | 0.0% | -20.4% | / | /
Cc1ccc(Oc2ccc(NC(=O)c3ccco3)cc2)cc1 | / | 1.5% | / | -2.5% | 0.928µM*
O=C(Nc1nnc(SCc2ccc(F)cc2)s1)C1CC(=O)N(Cc2ccccc2)C1 (stereo unspecified) | -7.8% | 4.9% | -1.5% | 7.38µM* | -14.2%
C=CCc1cc(Cl)ccc1OCCNCCCOC | -15.3% | 26.9% | -14.7% | 13.1µM* | -9.5%
Cc1c(C(=O)N(Cc2cccc(Br)c2)C2CCS(=O)(=O)C2)oc2ccc(F)cc12 (stereo unspecified) | -7.0% | 5.6% | i | 13.1µM* | ?
Oc1ccc(N=Nc2ccc3c(c2)OCCO3)c(O)c1 | / | -24.3% | / | 152.0% | 129.9%

Bioassay records (PubChem)
